Assay outcomes: PubChem, National Center for Advancing Translational Sciences (NCATS)
Most compounds without a hit are left out; they make up all but 8.2% or so of the library.
KB-V1 cytotox: kills drug-selected multidrug resistant KB-V1 cells | Potency, µM (series often up to 46.1 µM), usual class: cytotoxic | AID 1347076 | KB-V1 MDR cells viability, CellTiter-Glo, 72 h | actives 3.4% (n = 400,000); further: on the % scale 0 is the no-effect control and ±100 the full control effect; nearly all actives have a fitted effect of over 60% in size
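Cytotoxicity via CellTiter-Glo luminescence after 72 h compound exposure at 37 degrees C. Cells: drug-selected KB-V1 line, DMEM phenol-red free plus 10% FBS. Compounds tested at multiple concentrations; normalized data fitted to concentration-effect curves.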
KB-3-1 cytotox: KB-3-1 parental cell cytotoxicity. KB-3-1 viability, CellTiter-Glo ATP luminescence, 72 h. Potency, µM (series often up to 46.1 µM), usual class: cytotoxic. actives 1.4% (n = 400,000). AID 1347075; further: on the % scale 0 is the no-effect control and ±100 the full control effect; nearly all actives have a fitted effect of over 60% in size
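Parental KB-3-1 adenocarcinoma cells in phenol-red-free DMEM with 10% FBS were pin-treated with compounds at several concentrations, incubated 72 h at 37 °C, and viability read by CellTiter-Glo luminescence; concentration-effect curves were fitted after normalization.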
MCF10A rerep: induces DNA re-replication in MCF 10a normal breast cells; MCF 10A DNA re-replication, Hoechst nuclear intensity, 48 h; Potency, µM (series often up to 46.1 µM), inactives show top-dose activity, positive = re-replication, most hits filed as activators; actives 2.9% (n = 350,000); AID 624296; further: % of control where 0% means no effect; nearly all actives have a fitted effect of over 50% in size
SW480 rereplic: inducers of DNA re-replication in SW480 colon cancer cells; SW480 DNA re-replication, Hoechst DNA content imaging, 48 h; Potency, µM (highest dose often 46.1 µM), without a hit: at the top dose re-replication activation, hits mostly activators; actives 1.8% (n = 340,000); further: % of control where 0% means no effect; nearly all actives have a fitted effect of over 55% in size
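Hoechst fluorescence of nuclei (405 nm excitation, 500-530 nm emission) measured by plate-scanning imager after 48 hr compound exposure at 37 C; re-replication scored as increased number of nuclei with elevated intensity.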
ELG1 DNA repair: blocks ELG1-dependent DNA repair in HEK293T cells; actives 2.3% (n = 330,000); HEK293T ELG1-luciferase reporter, luminescence, 16 h; DNA damage induced by 5-fluorouridine; Potency, µM (series often up to 46.1 µM), without a hit: at the highest dose activity change, negative = inhibition, most hits filed as inhibitors; further: on the % scale 0 is the no-effect control and ±100 the full control effect; nearly all actives have a fitted effect of over 55% in size
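HEK293T cells expressing luciferase-tagged ELG1 (2,000/well) received 5-Fluorouridine plus compound or DMSO for 16 hr at 37 °C. Luciferase was read by ONE-Glo luminescence after 30 min at room temperature.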
Active calls of the source: *; i = inactive; ? = inconclusive; / = not tested or not shown; ! = a repeat was not active; [ ] = dose if it differs, or a comment. The call rests on the fitted dose curve; in most records, active means well fitted curve in the direction sought with a large enough effect; inconclusive means small, poorly fitted or top-dose-only effect, or another doubt; inactive means no such curve, though single readings can be large; an effect the other way counts as inactive or inconclusive. Potency means the concentration at half of the fitted maximal effect.

SMILES | KB-V1 cytotox | KB-3-1 cytotox | MCF10A rerep | SW480 rereplic | ELG1 DNA repair
O=C(NCCc1nc2ccccc2n1CCOc1cccc2ccccc12)C1CCCCC1 | i | i | / | / | /
COc1ccc(C2=NOC(C(=O)NCc3ccco3)C2)cc1 (centres undefined) | 7.3µM* | 13µM* | 6.5µM* | 18µM* | ?
COCCSc1nc2c([nH]c3ccccc32)c(=O)n1-c1ccc(OC)c(OC)c1 | i | i | / | / | /
COc1ccccc1CN(Cc1nc2ccccc2c(=O)[nH]1)S(=O)(=O)c1ccc(C)cc1 | i | i | -5% | 1% | 23µM*
O=C(CCn1c(=O)[nH]c2ccsc2c1=O)N1CCN(c2ccc([N+](=O)[O-])cc2)CC1 | i | i | 24% | -12% | 18µM*
COc1ccccc1N=C(C)C1=C(O)CC(c2ccccc2)CC1=O (centres undefined) | 1.5µM* | ? | ? | 2.1µM* | -9%
COc1ccc(C(=O)CC(=O)C(=O)NCCc2cccc(C)c2)cc1 | ? | i | 18µM* | ? | -2%
O=C(COc1ccccc1[N+](=O)[O-])Nc1ccc2c(c1)CCC2 | i | i | 10% | -2% | ?
COc1cccc(OC)c1C(=O)Nc1sc2c(c1C(N)=O)CCN(Cc1ccccc1)C2 | i | i | 2% | -1% | -14%
CCc1ccc(NC(=O)C2CCCN(c3nn4cc(-c5ccc(OC)cc5)nc4s3)C2)cc1 (centres undefined) | ? | i | / | / | /
COc1ccc(OC)c(CCNC(=O)c2cc3c(-c4ccccc4F)nn(C)c3s2)c1 | i | ? | / | / | /
COC(=O)c1ccc(Oc2cc(C)nc(SC)n2)cc1 | 4.6µM* | 5.8µM* | 3.7µM* | 19% | ?
CCOc1ccc(N2C(=O)CC(N)C2=O)cc1 (centres undefined) | ? | i | 18µM* | ? | 13%
O=c1cc(O)c2sc(Nc3ccc(Cl)c(F)c3)nc2[nH]1 | i | 13µM* | 18% | ? | ?
N#Cc1ccccc1C[C@H](N)C(=O)NC[C@H]1O[C@@H](n2cnc3c(N)ncnc32)[C@H](O)[C@@H]1O | i | i | / | / | /
Cc1ccc2ncc3c(-c4ccc(F)cc4)nn(-c4cccc(F)c4)c3c2c1 | i | i | / | / | /
O=C(Nc1ccccc1C(=O)NCC1CCCO1)c1ccc(Cl)cc1 (centres undefined) | / | / | -8% | 1% | 12%
COc1c(C)cc(Br)cc1C(=O)Nc1ccccc1C | i | i | 1.5µM* | -37% | 8%
COC(=O)CCC(C)C1CCC2C3CCC4CC(O)CCC4(C)C3CC(O)C12C (centres undefined) | i | i | 21µM* | 1% | /
COC(=O)c1c(/N=C/N(C)C)sc2c1CCN(c1ncc(C(F)(F)F)cc1Cl)C2 | i | i | ? | 2% | 18µM*
Cc1cccc(COCC(Cc2ccccc2)N2CCN(C(=O)c3cc(Cl)cc(Cl)c3)CCC2=O)c1 (centres undefined) | i | ? | 23µM* | 18µM* | ?
O=S(=O)(Nc1ccc2c(c1)OCCO2)c1ccc(F)cc1 | i | i | -3% | -9% | -16%
COc1ccc(-c2nc3ccccc3o2)cc1NC(=O)c1cccc2c(Cl)cccc12 | i | ? | / | / | /
COCCNc1nc2c(c(=O)n(C)c(=O)n2C)n1Cc1cccc(C)c1 | i | ? | 7% | 1% | 21µM*
CC1CCN(S(=O)(=O)c2ccc(NC(=O)[C@@H]3CCCN3C(=O)c3cccs3)cc2)CC1 | 21µM* | i | 12% | 10% | -3%
SMILES | KB-V1 cytotox | KB-3-1 cytotox | MCF10A rerep | SW480 rereplic | ELG1 DNA repair
COc1ccc(C(=O)Nc2ccc(N3CCN(C(=O)c4cccs4)CC3)cc2)cc1Br | i | i | 18µM* | ? | 13µM*
CC(=O)Nc1cccc(-c2ccnc3c2CC(C)(C(=O)NCCc2ccccc2)O3)c1 (centres undefined) | ? | 4.1µM* | / | / | /
Nc1ccccc1-c1nc2ccccc2[nH]c1=O | i | i | -2% | ? | ?
COCOCCn1cc(CN2CCS(=O)(=O)N(Cc3ccc(-c4ccc(F)nc4)cc3)C(C)C2=O)nn1 (centres undefined) | i | i | / | / | /
COc1cc(/C=C/C(=O)OCC(=O)N2c3ccccc3NC(=O)C2(C)C)cc(OC)c1OC | ? | ? | 10% | -1% | 10µM*
O=[S+]1([O-])N=C(Oc2cccnc2)c2ccccc21 | i | i | / | / | /
c1ccc(Cn2nnc3c(N4CCc5ccccc5C4)ncnc32)cc1 | 15µM* | i | ? | 4% | ?
Cc1ccc(-n2ncc3c(Nc4cccc(C(F)(F)F)c4)ncnc32)cc1C | i | i | / | / | /
COC(=O)[C@H](CCSC)NC(=O)Cn1cnc(C(=O)Nc2ccc(C)c(C)c2)n1 | i | i | -1% | 7% | ?
CCCS(=O)(=O)NC(=O)C1(C)CCCN(C(=O)c2cccc(C)c2C)C1 (centres undefined) | i | i | / | / | /
COc1cc(OC)c(CN2CCN(c3ccc(F)cc3)CC2)cc1Br | 16µM* | i | 3% | 14% | -2%
Cn1ncc(Oc2ccc([N+](=O)[O-])cc2)c(Cl)c1=O | i | i | ? | ? | ?
CC(C)NC(=O)c1ccc(CN2CCC(Cc3ccccc3)CC2)cc1 | i | i | -1% | -3% | -24%
CCN(CC)S(=O)(=O)c1cccc(NC(=O)COC(=O)c2cc(C)oc2C)c1 | i | i | -3% | -4% | 21µM*
O=C(CN(c1ccc(F)cc1)S(=O)(=O)c1ccc2c(c1)OCCO2)Nc1ccccc1 | i | i | 5% | -13% | 21µM*
O=C(NCCOc1ccccc1F)c1cccc(S(=O)(=O)N2CCN(c3ccccc3)CC2)c1 | 13µM* | i | 0% | ? | ?
Cc1cc(C)c(S(=O)(=O)Nc2ccc(O)cc2)c(C)c1 | ? | i | 5% | 6% | ?
NS(=O)(=O)c1ccc(CCNC(=O)CSc2nc3ccccc3c(=O)n2CCN2CCOCC2)cc1 | i | i | 4% | -2% | 10%
CCC(COC(=O)Nc1cccc(C)c1)NC(=O)OCC(C)C (centres undefined) | 3.7µM* | i | 4% | -4% | 24%
CCCCOc1ccc(CNC(=O)c2ccc(-c3nc(CN4CCc5ccccc54)c(C)o3)cc2)cc1 | ? | 18µM* | / | / | /
O=C(Cn1ncc(Cl)c(Cl)c1=O)N1CCc2ccccc21 | ? | ? | 10µM* | -2% | ?
